Bioassay records (PubChem BioAssay)
CYP2C19 act: activators of human cytochrome P450 2C19 | activation factor at 5 µM | 96,000 tested, under 10 active | AID 1025 | recombinant CYP2C19, luciferin-H EGE luminescence; active compounds read high; 0 = fully inhibited enzyme, 1 = untreated enzyme | P33261;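 active = activation factor of at least 2 at 5 µM in the primary screen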;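 also: 0 = wells with 2.5 mM tranylcypromine and 1 = vehicle-only wells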
Target sequence (P33261 whole entry, looked up): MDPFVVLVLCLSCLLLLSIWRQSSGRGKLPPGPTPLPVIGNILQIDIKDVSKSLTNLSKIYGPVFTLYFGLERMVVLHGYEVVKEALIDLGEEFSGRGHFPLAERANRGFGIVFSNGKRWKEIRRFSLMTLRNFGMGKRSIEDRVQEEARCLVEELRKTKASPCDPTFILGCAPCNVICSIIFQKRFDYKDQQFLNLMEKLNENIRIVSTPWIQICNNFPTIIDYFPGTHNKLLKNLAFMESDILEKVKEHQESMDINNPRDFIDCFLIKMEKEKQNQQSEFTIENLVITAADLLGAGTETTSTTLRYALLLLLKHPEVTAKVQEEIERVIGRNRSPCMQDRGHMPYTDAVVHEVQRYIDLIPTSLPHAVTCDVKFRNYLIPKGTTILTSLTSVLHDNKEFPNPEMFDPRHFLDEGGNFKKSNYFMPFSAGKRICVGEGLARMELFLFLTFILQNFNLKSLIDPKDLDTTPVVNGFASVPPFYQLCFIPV
CYP2C9 activ: CYP2C9 (human) activation; P11712; recombinant CYP2C9, luciferin-H conversion, luminescence; active compounds read high; factor 1 = untreated enzyme, 0 = blocked; activation factor at 5 µM; 96,000 compounds, 1.4% hits;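 active = activation factor of 2 or more for CYP2C9 at a 5 µM dose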;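 also: 0 = sulfaphenazole-blocked wells and 1 = vehicle-only wells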
CYP2C19 inhib: blocks human cytochrome P450 2C19. CYP2C19 Supersomes, luciferin-H EGE luminescence, 30 min. inhibition, % at 5 µM. 96,000 compounds, 21% hits. AID 778;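 active = CYP2C19 inhibition above a set limit at 5 µM in the primary screen, cut at about 50% in these data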;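 also: plate controls were negative control wells for no effect and 2.5 mM tranylcypromine positive control for full effect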
PostGolgi yeast: growth inhibition of a yeast mutant, post-Golgi transport screen | inhibition, % at 10 µM | post-Golgi transport phenotypic cell assay | 98,000 compounds, 0.9% hits;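 also: yeast cells grown in 1536-well plates; yeast grown about 18 h at 30C before absorbance read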
PostGolgi ctrl: growth of the yeast control strain, post-Golgi counter-screen; inhibition, % at 10 µM; 98,000 compounds, 5% hits; efflux-deficient yeast background strain, growth absorbance A615, 16 h
CYP2C9 inh: blocks human cytochrome P450 2C9; P11712; CYP2C9 Supersomes, luciferin-H conversion, luminescence; inhibition, % at 5 µM; 96,000 compounds, 20% hits; AID 777;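 active = blocking of liver enzyme CYP2C9 beyond about 50% at 5 µM, limit read from the data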
* marks the source's active call; other numbers are inactive results; x = not tested or not shown. Compounds with a hit are over-represented: about 32% of the library has one in this group of screens. Rule as the data show it, unless noted: active = inhibition above about 30%; inactive = the rest.

SMILES | CYP2C19 act | CYP2C9 activ | CYP2C19 inhib | PostGolgi yeast | PostGolgi ctrl | CYP2C9 inh
COc1cccc(NC(=O)CN2CCC(C)CC2)c1 | 0.1 | 0.5 | 90* | 4 | 17 | 54*
COc1cc2c(OC)cccc2cc1C(=O)O | 0.9 | 1 | 5 | 5 | 3 | -2
CC(C)(C)c1ccc(C(=O)c2c[nH]c(C(=O)NCc3cccnc3)c2)cc1 | 0.8 | 0.9 | 20 | 8 | 5 | 12
CCCCCn1c(SCC(=O)OC)nc2c1c(=O)[nH]c(=O)n2C | 1 | 0.9 | 4 | -7 | 1 | 10
Cc1nn(-c2ccccc2)c(Cl)c1/C=C(\CC(=O)O)c1nc2ccccc2s1 | 0.8 | 0.3 | 19 | 11 | 2 | 74*
Cc1cc(SCCC(=O)O)nc2ccccc12 | 1.2 | 1.2 | -17 | x | x | -25
COC(=O)c1sccc1NC(=S)N1CC(C)CC(C)C1 (stereo not given) | 0.2 | 0.3 | 83* | -2 | 3 | 70*
Cc1ccccc1-n1c(SCc2c(C)noc2C)nnc1-c1cccnc1 | 0.9 | 0.6 | 11 | 1 | 12 | 42
O=C(Nc1ccsc1C(=O)NC1CCCCC1)c1ccccc1 | 1.1 | 0.9 | -6 | 13 | -2 | 10
Cc1ccc(CSC2=Nc3ccccc3C3=NC(CC(=O)NCc4ccco4)C(=O)N23)cc1 (stereo not given) | 0.9 | 0.2 | 11 | -2 | 4 | 79*
CCOC(=O)/C(C#N)=C1/SC(C)C(=O)N1c1ccc(Br)cc1 (stereo not given) | 0 | 0.3 | 95* | 0 | -2 | 72*
CC(=O)Nc1ccc(NC(=O)CSc2nccn2Cc2ccccc2)cc1 | 0.8 | 0.9 | 17 | -2 | 5 | 12
CCC(C)NC(=O)CN1C(=O)CC(C)(C)S(=O)(=O)c2ccccc21 (stereo not given) | 1.2 | 1.3 | -21 | -3 | 0 | -29
COc1cccc(-n2c(SCC(=O)NCCC3=CCCCC3)nc3n[nH]c(C)c3c2=N)c1 | 0.5 | 0.7 | 48 | 5 | -2 | 27
Cc1ccc(C(=O)C2C(=O)c3ccccc3C2=O)cc1 | 0.9 | 0.2 | 13 | -3 | 25 | 77*
CCOC(=O)C1=C(C)N=C2c3ccccc3C(=O)C2C1c1ccc(C)cc1 (stereo not given) | 0.8 | 0.3 | 24 | -2 | -2 | 69*
O=c1cc2[nH]c3ccccc3c(=O)n2nc1-c1ccccc1 | 0.6 | 0.3 | 37 | 4 | 3 | 71*
CC1=C(CC(=O)c2ccccc2)C(=O)c2ccccc2C1=O | 0.4 | 0.3 | 63* | 3 | 10 | 68*
COc1cc(C)ccc1OCCCOc1ccccc1Cl | 0.6 | 0.9 | 36 | -3 | 4 | 6
O=C(CSc1nc(N2CCCCC2)nc(N2CCCCC2)n1)Nc1nccs1 | 0.8 | 0.3 | 15 | -2 | -6 | 67*
O=C(NCc1ccco1)C1CCN(C(=O)c2cc3sccc3n2Cc2ccc(F)cc2)CC1 | 0.1 | 0 | 86* | -2 | 15 | 98*
CC1CC1C(=O)OCC(=O)NCc1ccccc1Cl (stereo not given) | 0.1 | 0.9 | 88* | -5 | 5 | 8
Cc1nn(C)c(C)c1S(=O)(=O)N1CCC(C(=O)NCCC2=CCCCC2)CC1 | 1.2 | 2.1* | -16 | -18 | 3 | -110
O=C(C1CC1)N(CCc1ccccc1)Cc1nc2ccccc2c(=O)[nH]1 | 0.4 | 0.4 | 56* | 15 | 17 | 58*
O=C(c1ccc(Cl)cc1)c1oc2ccccc2c1CS(=O)c1ccccc1 (stereo not given) | 0.7 | 0.7 | 28 | -4 | 49* | 26
SMILES | CYP2C19 act | CYP2C9 activ | CYP2C19 inhib | PostGolgi yeast | PostGolgi ctrl | CYP2C9 inh
CCN(C(=O)c1ccccc1Cl)c1ccccc1 | 0.4 | 1 | 62* | -6 | 5 | 4
CSc1nc(Sc2ccc(Cl)cc2)c2ccccc2n1 | 0.5 | 0.6 | 46 | 5 | -2 | 39
CC(C)(C)S(=O)(=O)c1c(C(=O)O)cccc1C(=O)O | 1.2 | 1.2 | -22 | 4 | 1 | -20
Cc1nc(NC(=O)c2ccc(Br)o2)sc1C | 0.8 | 0.9 | 21 | -2 | 8 | 10
C=C(C)Cn1c(-c2ccccc2)nc2ccccc21 | 0.3 | 0.6 | 69* | -3 | 14 | 42
COC(=O)c1sc(NC(=O)c2ccco2)nc1C | 0.9 | 0.8 | 8 | -5 | 23 | 18
CCOC(=O)C1=C(CC)OC(N)=C(C#N)C1c1cccs1 (stereo not given) | 0.5 | 0.6 | 53* | -6 | 0 | 45
CCCCSc1nc(N)c(NC(=O)c2ccco2)c(=O)[nH]1 | 1.2 | 1.1 | -21 | -1 | -2 | -10
CC(=O)NCCOc1cccc(OCCNC(C)=O)c1 | x | x | x | 5 | 5 | x
CCCSC1=C(C#N)C(c2ccc(Cl)cc2Cl)CC(=O)N1 (stereo not given) | 0.6 | 0.3 | 37 | -2 | 37* | 67*
COC(=O)CN(n1cnnc1)S(=O)(=O)c1ccccc1 | 1 | 1.2 | 0 | -13 | -5 | -22
CS(=O)(=O)N(CC(=O)NCCSc1ccccc1)c1ccc2c(c1)OCO2 | 0.2 | 0.4 | 76* | 1 | 4 | 64*
CC1(C(=O)NC2CCCC2)CCC(=O)N1Cc1ccc2c(c1)OCO2 (stereo not given) | 0.9 | 0.6 | 6 | 0 | 7 | 40
CN(c1ccccc1)c1nc2ccsc2c(=O)s1 | 0.8 | 0.5 | 21 | 1 | 7 | 48
CN(C)S(=O)(=O)N(CC(=O)Nc1cccc(F)c1)c1ccccc1 | 0.6 | 0.4 | 43 | -5 | -2 | 57*
CCn1c(-c2ccsc2)nc2c1c(=O)[nH]c(=O)n2Cc1ccccc1 | 0.5 | 0.8 | 52* | 1 | 7 | 22
CCOC(=O)C1=C(CS(=O)(=O)c2ccccc2)NC(=O)NC1c1ccccc1OCC (stereo not given) | 0.7 | 0.8 | 30 | -5 | 10 | 17
CCOC(=O)/C(C#N)=C/c1cc(C)n(-c2ccc(Br)cc2)c1C | 1.1 | 1 | -6 | -4 | 8 | 1
CC(C)(C)OC(=O)NCCCCCc1nnc(SCC(=O)Nc2cccc(Cl)c2)o1 | 0.1 | 0.1 | 93* | 4 | 11 | 90*
O=C(NC(c1ccccc1)c1ccccc1)c1ccc(S(=O)(=O)C(F)F)cc1 | 1.1 | 0.8 | -8 | 9 | 9 | 20
COc1ccc(OC)c(NC(=O)CNC(=O)Cn2ccc3ccccc3c2=O)c1 | 0.9 | 0.6 | 12 | -5 | 0 | 39
Cc1ccc(S(=O)(=O)NC(=O)c2cccn2C)cc1 | 1.1 | 0.9 | -13 | -1 | 4 | 6
CC(=O)C1=C(C)NC(SCC(=O)c2ccc(F)cc2)=C(C#N)C1c1ccco1 (stereo not given) | 0 | 0.2 | 98* | -2 | 12 | 80*
Cc1ccccc1C(=O)NC(=S)Nc1ccc(Oc2ccc(Cl)cc2)cc1 | 0.8 | 0.7 | 15 | -8 | 3 | 34
